For two molecules, inhibition results are on record in PubChem BioAssay AID504900 (The Scripps Research Institute Molecular Screening Center, 2011).

This is one part of the list. Unmarked numbers belong to inactive results. No stated cut-off is given here; in the data, active means inhibition above about 32%; inactive means the rest.

Broadly, the inhibition is the drop in the measured response relative to a control, in per cent.

The assay has as its target Mu-type opioid receptor (Homo sapiens) + Delta-type opioid receptor (Homo sapiens) (UniProt P35372+P41143). As to the kind of experiment: OPRM1-OPRD1 heterodimer inverse agonism – cell-based, luminescence, confirmation (AID 504900).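 Further: 0% = cells with DMSO and 100% = wells lacking cells with DMSO.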 The following applies: cells expressing OPRM1/OPRD1 heterodimer, at 9.3 µM, hits give high values.

Chain of Mu-type opioid receptor (Homo sapiens) + Delta-type opioid receptor (Homo sapiens) (P35372 whole entry, looked up): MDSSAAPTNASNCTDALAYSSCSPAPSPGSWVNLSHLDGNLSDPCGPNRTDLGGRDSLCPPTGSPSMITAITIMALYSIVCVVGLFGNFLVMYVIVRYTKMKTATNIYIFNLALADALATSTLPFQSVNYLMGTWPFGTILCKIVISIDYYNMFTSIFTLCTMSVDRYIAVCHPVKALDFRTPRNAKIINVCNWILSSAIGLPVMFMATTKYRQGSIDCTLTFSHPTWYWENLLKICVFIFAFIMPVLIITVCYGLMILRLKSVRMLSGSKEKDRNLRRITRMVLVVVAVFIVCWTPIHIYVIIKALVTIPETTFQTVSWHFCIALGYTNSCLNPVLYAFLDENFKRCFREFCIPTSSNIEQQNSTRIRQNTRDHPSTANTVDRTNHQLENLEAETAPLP
Chain of Mu-type opioid receptor (Homo sapiens) + Delta-type opioid receptor (Homo sapiens) (P41143 whole entry, looked up): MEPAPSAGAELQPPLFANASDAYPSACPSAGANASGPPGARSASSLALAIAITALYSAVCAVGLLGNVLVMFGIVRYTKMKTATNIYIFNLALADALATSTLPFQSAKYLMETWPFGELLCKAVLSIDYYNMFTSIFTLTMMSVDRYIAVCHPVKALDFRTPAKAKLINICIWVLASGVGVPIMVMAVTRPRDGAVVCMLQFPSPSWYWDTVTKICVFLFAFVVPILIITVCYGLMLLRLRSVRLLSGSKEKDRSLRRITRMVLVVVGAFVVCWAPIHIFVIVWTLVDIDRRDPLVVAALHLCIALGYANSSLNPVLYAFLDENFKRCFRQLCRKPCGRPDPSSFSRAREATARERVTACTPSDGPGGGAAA

In the case of `CCOC(=O)c1c(N)n(CCN2CCOCC2)c2nc3ccccc3nc12`, the inhibition was 3.09%.

Turning to `CC1=CC(=Cc2sc3ccccc3[n+]2C)C=C(C)O1`, the inhibition was -2.66%.
